# The supplement of paper PMC9950053
# Where a name gives a salt, the structure may show the parent alone.
# System: Danio rerio larvae (5 dpf)
# Test: combined optomotor response (time in upper well half, down vs up moving lines, periods 7-14) minus DMSO control (percentage points); higher = stronger optomotor response than DMSO larvae
# Conditions: 10 µM; exposure time: 3 h pre-incubation + 3 h imaging
row,SMILES,combined optomotor response
1,N[C@@H]1C[C@H]1c1ccccc1 [Tranylcypromine hydrochloride],9.38
2,CN1C[C@H](C(=O)N[C@]2(C)O[C@@]3(O)[C@@H]4CCCN4C(=O)[C@H](Cc4ccccc4)N3C2=O)C[C@@H]2c3cccc4[nH]cc(c34)C[C@H]21 [Dihydroergotamine mesylate],13.2
3,CC(C)C[C@H]1C(=O)N2CCC[C@H]2[C@]2(O)O[C@](NC(=O)[C@@H]3C=C4c5cccc6[nH]c(Br)c(c56)C[C@H]4N(C)C3)(C(C)C)C(=O)N12 [Bromocriptine mesylate],-10.1
4,CC(O)(CS(=O)(=O)c1ccc(F)cc1)C(=O)Nc1ccc(C#N)c(C(F)(F)F)c1 (stereo unspecified) [Bicalutamide],0.551
5,COc1cc2c(cc1OC)C1CC(=O)C(CC(C)C)CN1CC2 (stereo unspecified) [Tetrabenazine],-0.321
6,CCN(C)C(=O)Oc1cccc([C@H](C)N(C)C)c1 [Rivastigmine tartrate],4.19
7,C=C1C[C@@H]2[C@H](CC[C@]3(C)C(=O)CC[C@@H]23)[C@@]2(C)C=CC(=O)C=C12 [Exemestane],3.71
8,CC[C@@H](C(N)=O)N1CCCC1=O [Levetiracetam],7.27
9,O=c1[nH]c2ccccc2n1C1CCN(CCCC(c2ccc(F)cc2)c2ccc(F)cc2)CC1 [Pimozide],-11
10,C=CCN1C[C@H](C(=O)N(CCCN(C)C)C(=O)NCC)C[C@@H]2c3cccc4[nH]cc(c34)C[C@H]21 [Cabergoline],-6.92
11,Cc1cccc([C@H](C)c2c[nH]cn2)c1C [Dexmedetomidine hydrochloride],-11.4
